From PubChem BioAssay AID1578 (Sanford-Burnham Center for Chemical Genomics, 2009)
Screen size: about 290,000 compounds; about 3,000 (1%) were called active. Cut-off read from the data, not from the text of the source: active = inhibition mostly above about 36% (no sharp cut-off); inactive = mostly below about 34%. The sample as a whole holds a higher share of actives than the screen did.

assay: NOD1 signaling inhibitors, primary screen, cell-based, luminescence, uHTS (AID 1578); details: NOD1-driven NF-kB luciferase reporter cells, at 4 µM, stronger effect = higher value;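 note: HEK-293T reporter cells stimulated with the NOD1 agonist gamma-tri-DAP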

inhibition, active:
N#C/C(=C(\O)c1cc(Cl)sc1Cl)c1nc2ccccc2[nH]1 64.5%
O=c1c(Cl)c(N2CCCCC2)cnn1-c1nc2ccccc2[nH]1 74.8%
CS(=O)(=O)n1nc(-c2ccccc2)nc1NCc1ccco1 57.3%
O=C(O)CCCCCCC1C(=O)NC(=O)N1CCC(O)C1CCCCC1 (stereo not drawn) 75.2%
CCOC(=O)c1ccc(N2C(=O)C=CC2=O)cc1 80.8%
O=C(c1c[nH]c2ccccc12)C(Cl)c1ccccc1 (stereo not drawn) 96.9%
N#CCC(=O)NNC(=S)Nc1ccccc1C(F)(F)F 42.8%

inhibition, inactive:
CN(C)c1ccc(/C=C/c2ccc3ccccc3[n+]2C)cc1 43.8%
CSCCOC(=O)C1=C(C)NC(=O)NC1c1ccc2c(c1)OCO2 (stereo not drawn) -24.6%
CN1CCN(/N=C/c2ccc(N(C)c3ccccc3)cc2)CC1 -6.9%
O=c1[nH]cnc2c1sc1nc(-c3ccccc3)c3c(c12)CCCC3 34.8%
COc1ccc(OC)c(-c2csc(NC(=O)C3=NN(c4ccccc4)C(=O)CC3)n2)c1 -27.4%
O=C(N/N=C/c1c(F)cccc1Cl)C1CC1 -15.7%
Clc1ccc(OCc2nn[nH]n2)cc1 4.7%
Cc1cccc(NC(=O)NCC2CCN(c3ccc(S(=O)(=O)N4CCOCC4)cc3)CC2)c1 -10.9%
O=C(CCN1CCCCO1)N1CCCC(N2CCN(c3ccc(F)cc3)CC2)C1 (stereo not drawn) -8.6%
O=C(/C=C/c1ccccc1)NCc1cccnc1 -46%
O=C1Nc2cc(Cl)c(Cl)cc2N(O)N1c1ccc(Cl)cc1 11.5%
CCCOC(=O)Cn1cnc2scc(-c3ccc(OC)cc3)c2c1=O 41.3%
Nc1cc(=O)[nH]n1C1CCN(c2ccccc2)CC1 -4%
Cc1ccccc1-c1ccc(=O)n(CC(=O)Nc2ccc(-n3cnnn3)cc2)n1 -5.3%
CCOC(=O)N1CCC(N(CCN(C)C)C(=S)Nc2cccc(Cl)c2)CC1 0.8%
N#Cc1cc(NCC2CCCO2)c([N+](=O)[O-])cc1C#N (stereo not drawn) -23.8%
CC1CC(C)CN(S(=O)(=O)N2CCCC(C(=O)NCCCN3CCOCC3)C2)C1 (stereo not drawn) 16.8%
CN1C2=CC=CC=CC2=[N+](C)C12C=CC(=[N+]([O-])[O-])C=C2[N+](=O)[O-] (stereo not drawn) -35.5%
O=C(COC(=O)CNC(=O)c1ccc(Cl)cc1)Nc1cccc(S(=O)(=O)N2CCCC2)c1 6.6%
CCOC(=O)C1=C(C(F)(F)F)Nc2ncnn2C1c1cc(OC)ccc1OC (stereo not drawn) 10.8%
CCOC(=O)CSc1nc(N)c(C#N)cc1C#N -40.2%
CCN(CC)CC(=O)c1c[nH]c2ccc(C)cc12 -11.4%
O=C1ON=C(c2ccccc2)/C1=C/c1ccc(-c2ccccc2[N+](=O)[O-])o1 46.2%
COc1ccc([N+](=O)[O-])cc1Nc1ncnc2ccccc12 -1.9%
Cc1nccn1CCCNC(=O)C1CCC(=O)N(Cc2ccccc2F)C1 (stereo not drawn) -13.5%
CCn1c(=O)c(C(=O)Nc2ccsc2C(=O)OC)c(O)c2ccccc21 -28.8%
CCOC(=O)C1=C(SCC)c2cc3c(n2C1=O)CCCC3 -36.8%
Cc1ccc(NC2=Nc3ccccc3N3C2=Nc2c(c(C)nn2-c2ccccc2)C3c2ccc(O)c(O)c2)cc1 (stereo not drawn) 2.5%
Cc1cc(C(=O)COC(=O)c2ccc(O)cc2)c(C)n1CC1COc2ccccc2O1 (stereo not drawn) -9.9%
CC(C)CCN1C(=O)c2ccccc2C1C(=O)NCc1cccnc1 (stereo not drawn) 7.5%
O=C(NCc1cccnc1)c1ccc(-c2ccccc2[N+](=O)[O-])o1 -24.4%
Cc1cccc(Nc2ccc3nonc3c2[N+](=O)[O-])c1C -9.3%
FC(F)(F)c1cccc(Cn2cnc(NC(=S)NCCc3ccccc3)n2)c1 -22.4%
O=C(N/N=C/c1ccccc1Br)C1CC1 -25.3%
O=C(CCCCn1c(=O)[nH]c2ccccc2c1=O)NCCC1=CCCCC1 -3.1%
O=C(CSCc1ccc(Cl)cc1)Nc1ccc(O)cc1C(=O)O -25.7%
O=[N+]([O-])c1cc(S(=O)(=O)NCCN2CCOCC2)ccc1Sc1nnnn1-c1ccccc1 46.1%
COc1ccc(-c2cc3nc(C)cc(N)n3n2)cc1 -3.5%
CCOc1cc(/C=N/NC(=O)C(=O)NCc2ccc3c(c2)OCO3)ccc1OCC(=O)N1CCOCC1 -4.3%
CC1CCCN(c2ccc3nc4ccccc4c(=O)n3n2)C1 (stereo not drawn) 28.3%
Cc1nccn1CC(=O)N/N=C/c1cc(Br)cs1 -0.6%
Cc1c(CCOC(=O)c2cc([N+](=O)[O-])cc([N+](=O)[O-])c2)sc[n+]1CC(=O)c1ccccc1 -27.6%
COC(=O)c1ccsc1NC(=O)CCc1ccccc1 -59.2%
O=C(C1=NN[C@@H]2C(=O)N(c3ccccc3C(F)(F)F)C(=O)[C@H]12)c1ccc2ccccc2n1 -11.3%
Cc1ccccc1-c1cn(-c2ccccc2)c(=S)[nH]1 -24.2%
CCC(C)N1C(=O)CCC1C(=O)N1CCN(c2ccccc2F)CC1 (stereo not drawn) 2.8%
CCOc1cc(/C=C2/NC(=S)NC2=O)ccc1OCc1ccc([N+](=O)[O-])cc1 -30%
Cc1sc2ncnc(Sc3ccccc3C(=O)Nc3ccc(Br)cc3)c2c1C 9.8%
O=C(O)CC1(CC(=O)N2CCN(CCO)CC2)CCCC1 -19.8%
CCOC(=O)CCCCCN1C(=O)c2cccc3cccc(c23)C1=O -23.8%
Cc1cc(CNC(=O)Cn2cc([N+](=O)[O-])cn2)c2ccccc2n1 -28.9%
